Laboratory results published in PubChem BioAssay (EPA / NIEHS).
Active and inactive are the calls of the source. Rule for the calls: active = hit-call score of the fitted dose curve at least 0.9, where 1 is the maximum; inactive = score below 0.9.

Columns and labels:
[1] = ATG_CRE_CIS: Attagene CIS-FACTORIAL HepG2 Assay for human cAMP Responsive Element (CRE) binding protein 3 (AID 2282926); details: HepG2 CRE cis-reporter, Attagene multiplexed mRNA; actives raise or lower the signal
Procedure, shortened: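 Multiplexed transcription-unit reporters transfected into HepG2; 24 h dosing; RT-PCR/capillary electrophoresis fluorescence read-out; bidirectional fit vs DMSO.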

[2] = target: CCAAT/enhancer-binding protein beta (Homo sapiens) (UniProt P17676); assay: ATG_C_EBP_CIS: Attagene CIS-FACTORIAL HepG2 Assay for human CCAAT/Enhancer Binding Protein (C/EBP) beta (AID 2282927); details: HepG2 Attagene cis-factorial transcription factor reporter; actives raise or lower the signal
Procedure, shortened: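 Endogenous C/EBPb-driven reporter transcripts measured in transfected human HepG2 cells at 24 h via RT-PCR and capillary electrophoresis of labelled fragments. Activity fitted in both directions relative to DMSO baseline.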

[3] = ATG_CMV_CIS: Attagene CIS-FACTORIAL HepG2 Assay for human CMV (Internal Marker) (AID 2282928); details: HepG2 CMV promoter reporter, transcription factor profiling; actives raise or lower the signal;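 note: endpoint acts as a background internal control marker rather than a target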
Procedure, shortened: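 Endogenous transcription factor activity read in HepG2 via transfected cis-promoter reporter units. After 24 h dosing, reporter mRNA measured by RT-PCR/capillary electrophoresis; gain or loss of signal fit relative to DMSO.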

[4] = ATG_DR4_LXR_CIS: Attagene CIS-FACTORIAL HepG2 Assay for human Liver X Receptor (LXR), DR4 submotif (AID 2282929); details: HepG2 Attagene DR4 cis-reporter, mRNA transcription; actives raise or lower the signal
Procedure, shortened: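 DR4 cis-reporter in HepG2, 24 h exposure. Detection: RT-PCR, 6-FAM labelling, CE fragment analysis. Endpoint fitted bidirectionally, DMSO = baseline.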

[5] = target: Aryl hydrocarbon receptor (Homo sapiens) (UniProt P35869); assay: ATG_Ahr_CIS: Attagene CIS-FACTORIAL HepG2 Assay for human Aryl Hydrocarbon Receptor (Ahr) (AID 2282930); details: HepG2 AhR cis-factorial reporter transcription; actives raise or lower the signal
Procedure, shortened: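 Reporter mRNA levels, quantified by RT-PCR and fluorescent capillary electrophoresis, reflect endogenous AhR transcriptional activity in HepG2 cells carrying transfected cis-promoter reporter constructs. Readout at 24 h post-dose; gain or loss fitted against DMSO baseline.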

[6] = ATG_AP_1_CIS: Attagene CIS-FACTORIAL HepG2 Assay for human Activator Protein 1 (AP-1) (AID 2282931); details: HepG2 Attagene cis-factorial AP-1 reporter mRNA; actives raise or lower the signal
Procedure, shortened: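 Cis-regulated reporter units transiently expressed in HepG2 report endogenous transcription-factor activity. Signal: reporter mRNA at 24 h, via RT-PCR and fluorescent capillary electrophoresis. Endpoint derived by bidirectional fitting, DMSO as negative control.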

[7] = ATG_AP_2_CIS: Attagene CIS-FACTORIAL HepG2 Assay for human Activator Protein 2 (AP-2) (AID 2282932); details: HepG2 AP-2 cis-reporter, Attagene transcription factor profiling; actives raise or lower the signal
Procedure, shortened: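 HepG2, transient MRTU transfection, cis-regulated reporters; 24 h compound exposure; RNA isolated, RT-PCR, 6-FAM labelling, HpaI digest, CE fluorescence. DMSO = negative control/baseline, bidirectional fit.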

[8] = ATG_BRE_CIS: Attagene CIS-FACTORIAL HepG2 Assay for human Bone Morphogenetic Protein (BMP) Response Element (BRE) (AID 2282933); details: HepG2 BMP response element reporter, Attagene transcription factor profiling; actives raise or lower the signal
Procedure, shortened: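 Endogenous transcription factor activity read in transiently transfected HepG2 cells after 24 h chemical exposure. Bidirectional curve fitting against DMSO; readout is reporter transcript level by RT-PCR with capillary electrophoresis of labelled products.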

[9] = target: Transcription factor E2F1 (Homo sapiens) (UniProt Q01094); assay: ATG_E2F_CIS: Attagene CIS-FACTORIAL HepG2 Assay for human E2F Transcription Factor 1 (AID 2282935); details: HepG2 Attagene cis-reporter, E2F reporter RNA transcripts; actives raise or lower the signal
Procedure, shortened: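 Cis-element reporter mRNA induction in transiently transfected HepG2, 24 h exposure. Activity fitted in both directions relative to DMSO negative control.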

[10] = ATG_E_Box_CIS: Attagene CIS-FACTORIAL HepG2 Assay for human Enhancer Box (E-box) (AID 2282936); details: HepG2 E-box cis-reporter transcription, actives raise or lower the signal
Procedure, shortened: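 Cells: HepG2 (human liver), transient MRTU transfection. Exposure 24 h. RNA → oligo(dT) RT → PCR → 6-FAM label → HpaI → CE. Activity fitted both directions relative to DMSO.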

[11] = ATG_EGR_CIS: Attagene CIS-FACTORIAL HepG2 Assay for human Early Growth Response 1 (EGR1) (AID 2282938); details: HepG2 Attagene CIS-FACTORIAL EGR reporter mRNA; actives raise or lower the signal
Procedure, shortened: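 Endpoint derived by bidirectional fitting versus DMSO vehicle. Method: cis-promoter reporter units transfected into HepG2, 24 h dosing, RNA isolation, RT-PCR with 6-FAM primer extension and HpaI digestion, then capillary electrophoresis fluorescence detection.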

[12] = ATG_M_19_CIS: Attagene CIS-FACTORIAL HepG2 Assay for M19 Transcription Factor (Internal Marker) (AID 2282939); details: HepG2 Attagene CIS-FACTORIAL M19 internal marker reporter; actives raise or lower the signal
Procedure, shortened: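 Internal marker readout, fitted in both directions against DMSO, from HepG2 cells carrying transfected cis-element reporter constructs; RT-PCR and capillary electrophoresis of reporter mRNA after 24 h exposure.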

[13] = ATG_ERE_CIS: Attagene CIS-FACTORIAL HepG2 Assay for Estrogen Response Element (ERE) (AID 2282940); details: HepG2 ERE cis-reporter, Attagene RNA transcript; actives raise or lower the signal
Procedure, shortened: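 After 24 h compound treatment, RNA from transfected HepG2 cells was reverse-transcribed, reporter cDNA PCR-amplified, FAM-labelled, HpaI-cut and resolved by capillary electrophoresis. ERE-driven cis reporter transcripts reflect endogenous factors; gain or loss scored against DMSO.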

[14] = ATG_Ets_CIS: Attagene CIS-FACTORIAL HepG2 Assay for human Erythroblast Transformation Specific (ETS) (AID 2282941); details: HepG2 ETS cis-reporter transcription, actives raise or lower the signal
Procedure, shortened: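 Steps: transfect HepG2 with multiple reporter units; treat compound 24 h; isolate RNA, DNase-treat, reverse-transcribe; PCR-amplify, label with 6-FAM, digest with HpaI; separate by capillary electrophoresis. Activity fitted both directions versus DMSO.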

[15] = target: Hepatocyte nuclear factor 3-beta (Homo sapiens) (UniProt Q9Y261); assay: ATG_FoxA2_CIS: Attagene CIS-FACTORIAL HepG2 Assay for human Forkhead box A2 (FOXA2) (AID 2282942); details: HepG2 cis-reporter transcription factor activity, 24 h; actives raise or lower the signal
Procedure, shortened: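 Measured: reporter mRNA induction or loss in HepG2 transiently carrying multiple cis-regulated reporter units, 24 h after dosing. Quantified by RT-PCR plus capillary electrophoresis, normalised to DMSO.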

[16] = ATG_FoxO_CIS: Attagene CIS-FACTORIAL HepG2 Assay for human Forkhead box O (FoxO) (AID 2282943); details: HepG2 Attagene cis-reporter, FoxO element, mRNA; actives raise or lower the signal
Procedure, shortened: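 Endogenous transcription factor activity read from multiplexed cis-promoter reporter transcripts in transiently transfected HepG2, 24 h after dosing. Reporter RNA measured via RT-PCR plus capillary electrophoresis of FAM-labeled products; gain or loss relative to DMSO.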

[17] = ATG_GATA_CIS: Attagene CIS-FACTORIAL HepG2 Assay for human GATA Binding Protein (AID 2282944); details: HepG2 GATA cis-element reporter, Attagene multiplex mRNA; actives raise or lower the signal
Procedure, shortened: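 Reporter transcripts from a GATA cis-regulated unit, among multiplexed reporters in transfected HepG2 cells, were measured by RT-PCR with capillary electrophoresis after 24 h dosing. Induction or loss scored relative to DMSO.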

[18] = target: Retinoic acid receptor alpha (Homo sapiens) (UniProt P10276); assay: ATG_DR5_RAR_CIS: Attagene CIS-FACTORIAL HepG2 Assay for human Retinoic Acid Receptor Alpha (RARE), DR5 submotif (AID 2282934); details: HepG2 Attagene cis-factorial RARE DR5 reporter, mRNA; actives raise or lower the signal
Procedure, shortened: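 Reporter transcripts from a DR5-regulated unit, measured via RT-PCR plus capillary electrophoresis, reflect endogenous RAR activity in transiently transfected human HepG2 liver cells. Exposure lasted 24 h; gain or loss of signal scored against DMSO.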

[19] = ATG_M_61_CIS: Attagene CIS-FACTORIAL HepG2 Assay for M61 Transcription Factor (Internal Marker) (AID 2282937); details: HepG2 Attagene CIS-FACTORIAL M61 internal marker reporter; actives raise or lower the signal
Procedure, shortened: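 Background-control endpoint: HepG2 cells with cis-regulated reporter constructs, 24 h exposure, reporter mRNA detected via fluorescent primer extension and capillary electrophoresis; values from bidirectional fitting with DMSO baseline.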

Measured: AC50

Hepatocyte nuclear factor 3-beta (Homo sapiens), sequence (Q9Y261 whole entry, looked up): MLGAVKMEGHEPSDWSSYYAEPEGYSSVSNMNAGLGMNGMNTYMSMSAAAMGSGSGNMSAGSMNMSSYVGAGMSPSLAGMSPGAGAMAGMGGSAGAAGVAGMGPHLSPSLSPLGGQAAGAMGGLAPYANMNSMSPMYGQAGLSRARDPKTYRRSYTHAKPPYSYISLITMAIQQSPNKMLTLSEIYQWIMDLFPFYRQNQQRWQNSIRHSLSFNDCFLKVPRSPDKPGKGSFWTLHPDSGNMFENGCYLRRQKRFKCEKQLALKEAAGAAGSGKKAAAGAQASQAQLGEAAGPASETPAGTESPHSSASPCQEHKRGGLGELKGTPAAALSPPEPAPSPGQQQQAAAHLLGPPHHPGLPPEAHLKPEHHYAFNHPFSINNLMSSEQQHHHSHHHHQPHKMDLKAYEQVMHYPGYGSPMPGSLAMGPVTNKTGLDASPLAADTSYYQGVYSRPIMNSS
Aryl hydrocarbon receptor (Homo sapiens), sequence (P35869 whole entry, looked up): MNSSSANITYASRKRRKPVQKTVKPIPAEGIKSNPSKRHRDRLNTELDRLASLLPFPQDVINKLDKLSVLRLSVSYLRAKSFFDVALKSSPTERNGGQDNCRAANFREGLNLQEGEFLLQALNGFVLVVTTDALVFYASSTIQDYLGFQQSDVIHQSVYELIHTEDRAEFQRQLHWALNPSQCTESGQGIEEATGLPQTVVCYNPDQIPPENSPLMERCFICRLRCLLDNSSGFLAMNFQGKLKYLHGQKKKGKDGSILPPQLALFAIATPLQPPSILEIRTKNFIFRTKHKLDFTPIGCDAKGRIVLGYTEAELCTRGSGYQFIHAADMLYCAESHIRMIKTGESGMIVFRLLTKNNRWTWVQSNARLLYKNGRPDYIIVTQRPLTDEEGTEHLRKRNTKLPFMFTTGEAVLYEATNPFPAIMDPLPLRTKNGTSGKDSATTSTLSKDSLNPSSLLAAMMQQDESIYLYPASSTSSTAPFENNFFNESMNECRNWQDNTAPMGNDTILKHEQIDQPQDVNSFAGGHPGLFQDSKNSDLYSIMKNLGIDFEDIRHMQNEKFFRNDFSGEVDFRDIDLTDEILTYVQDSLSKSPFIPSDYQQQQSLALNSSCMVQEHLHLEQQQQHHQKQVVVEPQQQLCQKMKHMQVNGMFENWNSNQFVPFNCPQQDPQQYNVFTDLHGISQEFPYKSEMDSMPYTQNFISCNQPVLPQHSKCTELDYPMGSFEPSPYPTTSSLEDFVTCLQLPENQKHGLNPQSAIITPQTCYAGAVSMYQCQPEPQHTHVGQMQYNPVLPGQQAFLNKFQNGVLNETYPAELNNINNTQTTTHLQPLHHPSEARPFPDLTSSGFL
CCAAT/enhancer-binding protein beta (Homo sapiens), sequence (P17676 whole entry, looked up, the tested form may be a part): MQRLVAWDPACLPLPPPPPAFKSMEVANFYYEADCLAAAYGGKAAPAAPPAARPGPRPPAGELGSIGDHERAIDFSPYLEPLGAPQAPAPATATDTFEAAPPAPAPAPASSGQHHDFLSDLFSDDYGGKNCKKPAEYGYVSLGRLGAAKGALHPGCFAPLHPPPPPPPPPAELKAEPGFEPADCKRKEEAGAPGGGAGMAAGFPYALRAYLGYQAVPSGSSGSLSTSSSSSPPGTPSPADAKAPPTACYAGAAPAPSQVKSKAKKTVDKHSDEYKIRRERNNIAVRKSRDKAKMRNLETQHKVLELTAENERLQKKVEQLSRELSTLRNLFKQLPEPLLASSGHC
Transcription factor E2F1 (Homo sapiens), sequence (Q01094 whole entry, looked up): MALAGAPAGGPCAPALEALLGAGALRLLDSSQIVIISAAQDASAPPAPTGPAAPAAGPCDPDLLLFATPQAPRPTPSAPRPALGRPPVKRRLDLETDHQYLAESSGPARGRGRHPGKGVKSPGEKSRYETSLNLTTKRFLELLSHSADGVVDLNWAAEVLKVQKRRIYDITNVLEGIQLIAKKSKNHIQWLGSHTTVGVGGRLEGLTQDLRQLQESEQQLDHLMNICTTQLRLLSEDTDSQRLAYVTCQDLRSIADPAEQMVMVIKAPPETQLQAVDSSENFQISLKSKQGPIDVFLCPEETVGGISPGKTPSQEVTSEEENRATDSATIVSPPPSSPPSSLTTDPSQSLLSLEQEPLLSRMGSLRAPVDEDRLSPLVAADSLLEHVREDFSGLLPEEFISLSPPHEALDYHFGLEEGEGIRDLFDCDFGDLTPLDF
Retinoic acid receptor alpha (Homo sapiens), sequence (P10276 whole entry, looked up): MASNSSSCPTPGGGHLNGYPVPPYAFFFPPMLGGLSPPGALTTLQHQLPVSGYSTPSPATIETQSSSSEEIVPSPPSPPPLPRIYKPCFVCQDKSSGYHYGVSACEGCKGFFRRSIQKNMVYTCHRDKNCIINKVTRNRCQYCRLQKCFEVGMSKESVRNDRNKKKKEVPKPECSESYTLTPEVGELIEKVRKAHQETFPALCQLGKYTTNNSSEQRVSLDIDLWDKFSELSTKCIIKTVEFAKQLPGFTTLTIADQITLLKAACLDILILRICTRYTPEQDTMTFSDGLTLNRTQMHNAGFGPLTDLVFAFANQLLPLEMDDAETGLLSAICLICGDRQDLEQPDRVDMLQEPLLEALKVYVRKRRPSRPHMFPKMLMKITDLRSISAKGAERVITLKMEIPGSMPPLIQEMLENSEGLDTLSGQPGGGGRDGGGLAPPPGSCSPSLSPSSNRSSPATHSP

CCCC1CCOC(C)S1 (centres undefined)
inactive: [1] | [2] | [3] | [4] | [5] | [6] | [7] | [8] | [9] | [10] | [11] | [12] | [13] | [14] | [15] | [16] | [17]

C=CC(C)CCCC(C)(C)O (centres undefined)
inactive: [1] | [2] | [3] | [4] | [5] | [6] | [7] | [18] | [9] | [10] | [19] | [11] | [12] | [13] | [14] | [15] | [16]

CN(C)CCC=C1c2ccccc2CCc2ccccc21
inactive: [2] | [3] | [5] | [7] | [8] | [9] | [10] | [12] | [13] | [14] | [15] | [16] | [17]
active: [1] 33.4 µM | [4] 27 µM | [6] 61.2 µM | [11] 41 µM

Cc1ccncc1
inactive: [1] | [2] | [3] | [4] | [5] | [6] | [7] | [18] | [9] | [10] | [19] | [11] | [12] | [13] | [14] | [15] | [16] | [17]
